Data as given in PubChem BioAssay (NCI).
About 79,000 compounds went through this panel and 15% of them were active in at least one assay; those are over-represented in the sample as a whole. Activity calls are given as the source filed them. Cut-off read from the data, not from the text of the source: active = growth inhibition above about 70%; inactive = the rest. Where a SMILES comes first, the peptide text is derived from it. The star is where a group is joined. ONb = O=[N+]([O-])c1ccc(CO*)cc1; Boc = CC(C)(C)OC(=O)*

Columns and labels:
[1] = NCI Yeast Anticancer Drug Screen. Data for the rad50 strain (AID 155);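 note: 0% = growth of vehicle-only cultures of the same strain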; conditions: S. cerevisiae rad50 strain growth inhibition; at 50.0 µM; hits give high values
Outline: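 Relative growth inhibition (compound vs vehicle) was measured in yeast with a defined repair-gene alteration.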

[2] = NCI Yeast Anticancer Drug Screen. Data for the mec2-1 strain (AID 157); conditions: S. cerevisiae mec2-1 strain, at 50.0 µM, hits give high values
Outline: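 Each compound was tested on mec2-1 yeast, a strain altered in DNA damage repair or cell cycle control. Growth inhibition is reported relative to vehicle.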

[3] = NCI Yeast Anticancer Drug Screen. Data for the sgs1 mgt1 strain (AID 161);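 note: 0% = growth of cultures given vehicle only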; conditions: S. cerevisiae sgs1 mgt1 strain, at 50.0 µM, hits give high values
Outline: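 Genetically altered yeast, compound exposure, growth inhibition relative to vehicle.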

[4] = NCI Yeast Anticancer Drug Screen. Data for the cln2 rad14 strain (AID 165);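 note: 0% = growth equal to vehicle treated cultures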; conditions: S. cerevisiae cln2 rad14 strain, at 50.0 µM, hits give high values
Outline: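 Test compounds were added to cln2 rad14 yeast cultures; inhibition of growth was then determined by comparison with vehicle treatment.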

[5] = NCI Yeast Anticancer Drug Screen. Data for the bub3 strain (AID 167); conditions: S. cerevisiae bub3 mutant strain, at 50.0 µM, hits give high values
Outline: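 Screening used yeast with an engineered genetic alteration affecting cell cycle control. Compound-exposed cultures were compared with vehicle cultures, and reduced growth was taken as inhibition.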

[6] = NCI Yeast Anticancer Drug Screen. Data for the mlh1 rad18 strain (AID 175); conditions: S. cerevisiae mlh1 rad18 strain growth inhibition; at 50.0 µM; hits give high values
Outline: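 Inhibition values reflect reduced growth of mutant yeast versus vehicle-treated controls following compound exposure; the mutations affect DNA damage repair.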

Measured: growth inhibition

CC(C)(C)NNC(=O)/C(=C/c1ccc(Oc2ccc(Cl)c(Cl)c2)cc1)NC(=O)c1ccccc1
inactive: [1] 7.45% | [2] 1.1% | [3] 2.1% | [4] -4.2% | [5] -1.6% | [6] 16.1%

Clc1cccc(-c2nc3cccc4c3n2Cc2ncccc2-4)c1
inactive: [1] -47.8% | [2] -37% | [3] -42.5% | [4] -9.4% | [5] 0.65% | [6] -44.4%

O=C(Nc1ccc([N+](=O)[O-])cc1Cl)OCCc1ccccn1
inactive: [1] 3.25% | [2] 26.9% | [3] 23.6% | [4] -10.6% | [5] 52% | [6] 20.5%

COC1OC(CO)C(OC(=O)Nc2ccccc2)C(OC(=O)Nc2ccccc2)C1O (configuration not stated)
inactive: [1] -16.9% | [2] -10.7% | [3] -1.4% | [4] -38.1% | [5] 2.7% | [6] -8.15%

OCCN(CCO)c1ccc(O)cc1
inactive: [1] -6.85% | [2] 2.3% | [3] -17.1% | [4] 13.6% | [5] -3.6% | [6] -11.7%

CC(C)CCCC(C)C1CCC2C3CC=C4C(C)(C)C(OC(=O)c5ccccc5)CCC4(C)C3CCC12C (configuration not stated)
inactive: [1] 13.9% | [2] -6.6% | [3] -4.35% | [4] -4.35% | [5] 5.85% | [6] -1.3%

CCOC(=O)c1ccc(N(N=O)C(C)C)cc1
inactive: [1] 5.3% | [2] 5.15% | [3] 9.6% | [4] -16% | [5] 1.25% | [6] 5.15%

CC(C)CC(NC(=O)OC(C)(C)C)C(=O)NC(CCC(=O)OCc1ccc([N+](=O)[O-])cc1)C(=O)OCc1ccc([N+](=O)[O-])cc1 (stereo not drawn) (Boc-Leu-Glu(ONb)-ONb; configuration not given here)
inactive: [1] -9.3% | [2] -25.5% | [3] -4.5% | [4] 4% | [5] -10.1% | [6] 8.35%

CC(=O)NC1c2ccccc2-c2ccccc21
inactive: [1] -5.1% | [2] 34.2% | [3] -1.15% | [4] 42% | [5] 17.3% | [6] 3.8%

Cc1ccc(C)c(NCc2ccccc2)c1
inactive: [1] 41.6% | [2] 20.1% | [3] 8.85% | [4] -16.9% | [5] 36.9% | [6] 24.3%

Cc1ccc2nc[nH]c(=O)c2c1
inactive: [1] -1.1% | [2] 13.3% | [3] 7.85% | [4] -70.6% | [5] 19.4% | [6] -12.8%

COc1cc(C2C(C(=O)Nc3ccccc3C)=C(C)NC(C)=C2C(=O)Nc2ccccc2C)ccc1O
inactive: [1] -27.1% | [2] -8.45% | [3] -16.6% | [4] -3.15% | [5] -10.8% | [6] -9.95%

CCOC1C=CCCO1 (configuration not stated)
inactive: [1] 20% | [2] -2.7% | [3] 8.65% | [4] -6.55% | [5] -7.2% | [6] 5.65%

CCN(CC)CC1(C)NN=C2C(n3cccc3)=CC=CN21 (configuration not stated)
inactive: [1] -3.7% | [2] 11.7% | [3] -3.4% | [4] -20.6% | [5] -4.2% | [6] -4.9%

CC1CC(OC(=O)c2ccccc2)CCC1=O (configuration not stated)
inactive: [1] -5.6% | [2] -2.85% | [3] -7.65% | [4] 14.5% | [5] 15.6% | [6] -7.8%

CC1(C)OC2C3COc4nc5c(N)ncnc5n4C(O3)C2O1 (configuration not stated)
inactive: [1] -6% | [2] -5.2% | [3] -8.85% | [4] -5.05% | [5] -8.1% | [6] -9.9%

C(=N\N=C\c1ccccn1)/c1ccccn1
inactive: [1] 9.65% | [2] -6.95% | [3] 5.5% | [4] 4.8% | [5] -3.7% | [6] 26.2%

CCCCC[CH2][Sn]([CH2]CCCCC)([CH2]CCCCC)[NH]S(=O)(=O)c1ccc(C)cc1
active: [1] 99.3% | [2] 99.6% | [3] 99.5% | [4] 99% | [5] 99.2% | [6] 99.3%

CC(=O)N1c2ccccc2S(=O)(=O)c2ccccc21
inactive: [1] 1.6% | [2] 12.7% | [3] 0.75% | [4] -15.9% | [5] 2.05% | [6] 0.25%

CC(=O)OCC1OC(SC2=NC(=O)/C(=C/c3ccccc3)S2)C(OC(C)=O)C(OC(C)=O)C1OC(C)=O (configuration not stated)
inactive: [1] 40.2% | [2] 35.4% | [3] 55.4% | [4] 15.8% | [5] -4.1% | [6] 43.8%

O=C(O)c1cc([N+](=O)[O-])cc(P(=O)(O)O)c1
inactive: [1] 2.55% | [2] -6.45% | [3] -2% | [4] -20.2% | [5] -3.55% | [6] 12.9%

COc1cc([N+](=O)[O-])c2[nH]c(=O)ccc2c1
inactive: [1] -11.7% | [2] 19.7% | [3] -4.5% | [4] -7.2% | [5] -2.05% | [6] 3.45%

C=CCOC(=O)CCC(C#N)(C#N)CCC(=O)OCC=C
inactive: [1] -9.55% | [2] -7.1% | [3] -0.4% | [4] -25.8% | [5] 50.5% | [6] 15.3%

Cc1ccc(NC(=O)c2ccc(C)c(N)c2)c(C)c1
inactive: [1] -16.2% | [2] -21.2% | [3] -15.8% | [4] -9.7% | [5] -25.1% | [6] -5.7%

O=c1cc(-c2cccc3ccccc23)[nH]c2ncccc12
inactive: [1] -13.3% | [2] -10.7% | [3] -21.9% | [4] 13.9% | [5] -9.3% | [6] -29.5%

CC(Br)CCl (configuration not stated)
inactive: [1] 26.4% | [2] 17.1% | [3] 22.1% | [4] 2.1% | [5] 14.4% | [6] 39.2%

CC(=O)OC(c1ccc2c(c1)OCO2)C(C)(C)C (configuration not stated)
inactive: [1] 17% | [2] 14.9% | [3] -7.3% | [4] -33.5% | [5] 8.7% | [6] 7.9%

CCCCOC(=O)N1CCCCC1
inactive: [1] -9.75% | [2] -8.15% | [3] -17.3% | [4] -5.9% | [5] -14.3% | [6] -5.75%

C/C(=N\O)c1ccc2[nH]c(C)cc(=O)c2c1
inactive: [1] 2.95% | [2] 5.7% | [3] -5.45% | [4] -32.9% | [5] -1.15% | [6] 12.7%

CNCC(SC)c1ccc(O)c(O)c1 (configuration not stated)
inactive: [1] -9.8% | [2] -14.8% | [3] -20.4% | [4] -15.7% | [5] -31% | [6] -2.6%

CSCCOC(=O)C1C2CCC(O2)C1C(=O)O (configuration not stated)
inactive: [1] 11.1% | [2] 10.6% | [3] 1.55% | [4] 9.25% | [5] -0.6% | [6] 17.6%

Nc1ccc(S(=O)(=O)CC(=O)N2CCOCC2)cc1
inactive: [1] 6.2% | [2] -10.8% | [3] 8.3% | [4] 17.9% | [5] 4.95% | [6] 22.5%

O=C1N(Cc2ccccc2)[C@H]2CS(=O)(=O)C[C@@H]2N1Cc1ccccc1
inactive: [1] 0.9% | [2] 4.1% | [3] 8.75% | [4] -10% | [5] 0.85% | [6] 12.7%

O=C1SCC(O)=C1/C=N/Nc1nc2ccccc2o1
inactive: [1] -11.9% | [2] 6.45% | [3] 27.1% | [4] 31.7% | [5] 13.2% | [6] 12.3%

OC1CNC(=S)NC1
inactive: [1] -8.85% | [2] -10.2% | [3] -12.6% | [4] -22.2% | [5] -5.2% | [6] 12.9%

CCOC(=O)c1cnc(SC)nc1Nc1cccc(Cl)c1Cl
inactive: [1] 1.15% | [3] 35.9% | [6] 25.1%
active: [2] 99% | [4] 98.1% | [5] 98.8%

COc1ccc(-c2ccccc2C(=O)O)cc1
inactive: [1] -2.65% | [2] -14.8% | [3] 5.8% | [4] -12.5% | [5] -7.2% | [6] 8.1%
